# Source: PubChem BioAssay (National Center for Advancing Translational Sciences (NCATS))
# Shown is part of a subset that was picked to be rich in hits.
# Pf Dd2 inh = Plasmodium falciparum Dd2 growth inhibition; 120,000 tested, 4.3% active; Potency, µM (highest dose often 28.9 µM), for inactives: top-dose activity, negative = inhibition, hits mostly inhibitors; P. falciparum Dd2 growth, SYBR Green, 72 h; active = well fitted inhibition curve with a large enough effect;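 note: plate controls were DMSO vehicle for no effect and reference drug for full effect; nearly all actives have a fitted effect of over 65% in size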
#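 Readout: SYBR Green fluorescence, 485 nm excitation, 535 nm emission, after ~16 h lysis at 37C. Before that, Dd2-infected red cells (2.5% hematocrit) grew 72 h with compound, 29 uM top final concentration.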
# The depositor's hits bear a star; i = inactive; [ ] = another dose, or the depositor's remark. Potency is the fitted concentration of half-maximal effect.
SMILES,Pf Dd2 inh
Cc1ccccc1[C@H]1[C@@H](C(=O)NCCC(=O)O)C[C@@](C)(C(=O)O)N1C,15%
Cc1ccc(C2c3cc(OCc4nc(C(=O)NCC(C)C)co4)ccc3CCN2C(=O)C2CC2)cc1 (stereo not drawn),-15%
CCN1CCC2(Cc3ccccc3CN(C(=O)Cc3ccc(O)cc3)C2)C1 (stereo not drawn),-21%
CCn1c2ccccc2c2cc(NC(=O)COc3cccc(C)c3)ccc21,i
CCOc1cccc(CN2CC(c3nc(Cc4cccnc4)no3)C2)c1,-24%
CN1CCCCCC(O)c2cc(C(=O)NC3CCN(Cc4ccccc4)CC3)ccc21 (stereo not drawn),-6%
Cc1ccccc1[C@H]1[C@@H](C(=O)NC(CO)CO)C[C@@](C)(C(=O)O)N1C,0%
CC(C)N1CCN(C(=O)C2CCCCC(=O)N2C)CC1 (stereo not drawn),-2%
COc1ccc(CN2C[C@H]3CN(Cc4ccc(Cl)cc4)CCN3C2=O)cc1,11%[44.1 µM]
O=C(Cc1cccc(F)c1)Nc1ccc2ncnc(N3CCCCC3)c2c1,-14%
CCC(=O)N1CCc2cc(Br)cc(S(=O)(=O)CCC(=O)NCCc3ccccc3Cl)c21,11µM*
O=C(c1ccc2c(c1)N(Cc1ccccc1F)C(=O)c1ccccc1S2(=O)=O)N1CCCCC1,i
CCOc1ccc(-c2nonc2NC(=O)c2ccc(C)cc2)cc1OCC,2µM*
CC(C)C1=NOC2(CCN(C(=O)c3ccc4c(c3)OCO4)C2)C1 (stereo not drawn),14%
CNC(=O)[C@@H]1C[C@H](N)CN1S(=O)(=O)c1cccc(OC)c1,-6%
CC(=O)c1cccc(NC(=O)CN2C(=O)NC3(CCCCC3)C2=O)c1,1%
CCOc1ccc2c(n1)CCN(C(=O)Nc1cc(C)ccc1C)C2,-15%
O=C(N[C@@H]1CN(C(=O)Nc2ccc(OC(F)(F)F)cc2)CCC[C@H]1O)c1ccc(OCCN2CCOCC2)cc1,i
CCCCN(C)CC(O)Cn1cc(/C=C/C(=O)c2ccc(C)cc2)c2ccccc21 (stereo not drawn),2.5µM*
CCc1cccc(C)c1Nc1c(-c2ccccc2)nc2sccn12,-9%
CCOC(=O)c1c(C)oc2nc(C)nc(NCCc3ccc(S(N)(=O)=O)cc3)c12,i[5.79 µM]
Cc1nnc(N2CCC(CO)(CN3CCCC3)CC2)c2ccccc12,i
CN1Cc2cccn2CC1CNC(=O)c1ccoc1 (stereo not drawn),i
Cc1ccc(CCNC(=O)c2ccc(Nc3nc4ccccc4n4nnnc34)cc2)cc1,-1%
O=C(NCc1ccc(F)cc1)c1nc(-c2ccc(Cl)cc2Cl)c2ccccn12,-14%
SMILES,Pf Dd2 inh
O=C(O)CCCc1nc(-c2ccncc2)nn1C1Cc2ccccc2C1,-18%
COC[C@H]1C[C@@H](NC(=O)c2cncnc2)[C@H](O)[C@@H]1O,-2%[44.1 µM]
CCS(=O)(=O)c1ncc(Cl)c(C(=O)Nc2c(C(=O)Nc3cccc(C)c3)oc3ccccc23)n1,-22%
Cc1ccc(-n2cc(CN3CCN4CCCC4C3)c(-c3cccc(C)c3)n2)cc1 (stereo not drawn),13µM*
CCn1nccc1C(=O)NC1CCCN(c2cc(N(C)C)ncn2)C1 (stereo not drawn),7%[5.79 µM]
CCc1ccc(C2CC(=O)Nc3c2c(C)nn3-c2nc(C)cc(C)n2)cc1 (stereo not drawn),11µM*
N#Cc1ccccc1CN1CCC2(CC1)CC(O)CCO2 (stereo not drawn),19%
Cc1cc(=O)n(CC(=O)Nc2ccc3c(c2)OCO3)c(-c2ccc(F)cc2)n1,-26%
CCC(NCc1c(C(=O)N2CCCCCC2)nc2cc(C)ccn12)c1ccc(C)cc1 (stereo not drawn),10µM*
O=C(CCC1CCN(C(=O)c2ccccc2Cl)CC1)NC1CCS(=O)(=O)C1 (stereo not drawn),-8%
O=C(c1nccc2ccccc12)N1CCN(C(=O)N2CC3CC(C2)[C@H]2CCCC(=O)N2C3)CC1 (stereo partly drawn),0%
CCc1ccccc1NC(c1nnc(-c2cccc(F)c2)o1)c1ccc(F)cc1Cl (stereo not drawn),13µM*
COc1cccc(C(=O)NC2CCN(c3cc(-c4ccc(F)cc4)[nH]n3)CC2)c1OC,i
O=C(CCC1CCN(C(=O)c2ccccc2)CC1)Nc1ccccc1F,i
CC(C)N1C(=O)CO[C@H]2CCN(Cc3ccccn3)CC[C@@H]21,19%[44.1 µM]
CCN1CCN(c2cc(C)c3cc(NC(=O)c4cccc(Cl)c4)ccc3n2)CC1,1.6µM*
Cc1ccc(C(=O)N2CCC(Cc3nc(-c4ccccc4)no3)CC2)cn1,9%
CN(C)c1nc2c(c(=O)[nH]1)CCN(Cc1ccccc1F)CC2,i[5.79 µM]
CCc1cn(C[C@H](NC(=O)Cc2ccccc2)C(=O)O)c(=O)[nH]c1=O,16%[44.1 µM]
O=C(c1cn(CCOc2ccccc2F)c2ccccc12)C1CCCCC1,-27%
CN1C(=O)C2(CCN(Cc3ccc(C(F)(F)F)cc3)C2)c2ccccc21 (stereo not drawn),i
CO[C@H]1C(=O)N(C(C)C)[C@H]1C1CCN(C(=O)Cn2nc(C(F)(F)F)cc2C)CC1,-3%
COc1ccc(-c2noc(CC3CCN(C(=O)CCc4ccccc4)CC3)n2)cc1,11µM*
COc1cccc(N2CC(C(=O)N3CCC(C#N)CC3)NC2=O)c1 (stereo not drawn),-5%[44.1 µM]
COc1ccc(C)cc1NC(=O)c1ccc2c(c1)N(Cc1cccc(Cl)c1)C(=O)c1ccccc1S2=O (stereo not drawn),7.9µM*
SMILES,Pf Dd2 inh
COCCn1nnnc1C1CC2(CCOCC2)C(=O)N1CCc1ccc(Cl)cc1 (stereo not drawn),-6%
CCOC(=O)C[C@@H]1C[C@@H](C(C)C)[C@H](CNC(=O)C2CC2)C=C1C,-16%[44.1 µM]
Cc1nc2c(c(N[C@@H]3COCC[C@H]3OCc3ccccn3)n1)CCC2,-16%
CCOc1ccc(N2CC(c3nc4ccccc4n3CCCOc3ccccc3)CC2=O)cc1 (stereo not drawn),13µM*
CC(C)C[C@@H]1N[C@H](C(=O)NCc2ccccc2)Cc2cn(Cc3cccnc3)c3cccc1c23,-7%
O=C(NCCC1CCN(C(=O)Nc2ccc(F)cc2F)CC1)c1ccco1,-3%
CCOc1ccc(C(=O)N2CCC(Cc3nc(-c4ccc(F)cc4)no3)CC2)cc1OCC,5µM*
CC(C)NC(=O)c1nc(-c2cccc(C(F)(F)F)c2)c2ccccn12,-10%[44.1 µM]
O=C(NC1CCC1)C1=NO[C@@H]2CN(CCc3ccccc3)C[C@H]12,21%[44.1 µM]
C#CCNC(=O)c1nc(-c2ccc(Cl)nc2)c2ccccn12,-26%
Cn1c(CCNC(=O)CN2CC3CC(C2)[C@H]2CCCC(=O)N2C3)nc2ccccc21 (stereo partly drawn),-30%
Cc1cccc(CNC(=O)c2oc3c(c2C)-c2nn(Cc4ccccc4Cl)cc2CC3)c1,-25%
COCCN1C(=O)c2ccccc2C(C(=O)Nc2ccc(C)cc2Cl)C12CCCC2 (stereo not drawn),i
